Screens (PubChem)
AMA1-RON2 inh: inhibitors of Plasmodium falciparum AMA1-RON2 interaction; AID 720542; 0.2% of 360,000 active; AlphaScreen AMA1-biotinylated RON2 peptide binding; Potency, µM (titrated, usually from 58.2 µM), for inactives: top-dose activity change, negative = inhibition, hits mostly inhibitors;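 note: 0% = vehicle wells and -100% = peptide control; nearly all actives have a fitted effect of over 45% in size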
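AMA1 (3D7) with his tag at 25 nM final met compounds first, then biotinylated RON2 peptide at 25 nM; detection used donor plus acceptor beads, 10 µg/mL apiece, read by AlphaScreen after 30 min at room temperature.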
AmpC inh no detg: blocks E. coli AmpC beta-lactamase in detergent-free assay | AmpC nitrocefin hydrolysis, absorbance 480 nm, 0.0001% Triton | Potency, µM (doses to about 57.1 µM), for inactives: top-dose activity change, negative = inhibition, actives largely listed as inhibitors | 0.52% of 330,000 active | P00811;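 note: plate controls were no compound for no effect and no enzyme for full effect; nearly all actives have a fitted effect of over 20% in size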
Target sequence (P00811 whole entry, looked up): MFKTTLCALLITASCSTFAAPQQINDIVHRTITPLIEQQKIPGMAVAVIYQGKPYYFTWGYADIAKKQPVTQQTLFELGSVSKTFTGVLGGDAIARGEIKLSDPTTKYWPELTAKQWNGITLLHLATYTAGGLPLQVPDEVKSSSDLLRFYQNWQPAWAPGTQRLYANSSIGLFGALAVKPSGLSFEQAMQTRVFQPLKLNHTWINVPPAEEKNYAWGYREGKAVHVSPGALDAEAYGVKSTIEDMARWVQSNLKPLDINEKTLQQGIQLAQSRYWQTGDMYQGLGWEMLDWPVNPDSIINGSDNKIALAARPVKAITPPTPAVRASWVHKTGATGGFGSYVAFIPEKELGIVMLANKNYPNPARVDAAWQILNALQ
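20 mM phosphate pH 7.0 + 0.01% (detergent screen) or 0.0001% Triton X-100; 5.3 nM AmpC reagent; cpd preinc 15 min RT; nitrocefin (800 uM stock) to start; A480 q20 s × 4 min; Activity was normalised to no-enzyme and no-compound control wells.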
FBPA Giardia inh: blocks Giardia fructose-bisphosphate aldolase activity. A8B2U2. purified Giardia FBPA. Potency, µM (highest dose often 59.6 µM), for the others: at the top dose activity, negative = inhibition, hits mostly inhibitors. 0.71% of 290,000 active. AID 2451; note: nearly all actives have a fitted effect of over 55% in size
Target sequence (A8B2U2 whole entry, looked up): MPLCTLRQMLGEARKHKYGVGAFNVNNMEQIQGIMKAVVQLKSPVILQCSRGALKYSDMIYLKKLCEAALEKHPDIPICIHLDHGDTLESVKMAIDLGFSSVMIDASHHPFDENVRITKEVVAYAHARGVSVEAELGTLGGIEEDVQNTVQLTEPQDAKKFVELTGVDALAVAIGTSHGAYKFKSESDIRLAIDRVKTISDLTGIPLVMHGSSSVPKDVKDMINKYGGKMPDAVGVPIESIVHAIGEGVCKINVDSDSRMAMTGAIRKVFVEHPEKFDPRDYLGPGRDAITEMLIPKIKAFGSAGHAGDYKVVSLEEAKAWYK
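40 nM FBPA preincubated 10 min at RT with compound (up to 57.5 uM final), then substrate plus GAPDH/TPI/NAD/arsenate coupling and diaphorase/resazurin added. Fluorescence read after 20 min at RT, 525/598 nm.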
AmpC detergent: inhibitors of E. coli AmpC beta-lactamase with detergent | P00811 | AmpC hydrolysis of nitrocefin, absorbance 480 nm, 0.01% Triton | Potency, µM (top dose mostly 114 µM), for inactives: top-dose activity change, negative = inhibition, most hits filed as inhibitors | 0.041% of 370,000 active;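 note: 0% = no-compound wells and -100% = no-enzyme wells; nearly all actives have a fitted effect of over 25% in size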
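20 mM phosphate pH 7.0 + 0.01% (detergent screen) or 0.0001% Triton X-100; 5.3 nM AmpC reagent; cpd preinc 15 min RT; nitrocefin (800 uM stock) to start; A480 q20 s × 4 min; Activity was normalised to no-enzyme and no-compound control wells.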
* marks the source's active call; other numbers are inactive results; [ ] = remark or other dose. Sampled rows, rich in hits. Any-hit rate of the full collection: about 1.1%. Calls come from the whole dose curve; as a rule, active = well fitted curve in the direction sought with a large enough effect; inconclusive = small, poorly fitted or top-dose-only effect, or another doubt; inactive = no such curve, though single readings can be large; an effect the other way counts as inactive or inconclusive. Unless noted, % is set by controls: 0 for no effect and ±100 for the full control effect; potency is the fitted concentration of half-maximal effect.

What do the screens show for `CN1OC[C@@H]2CN(S(=O)(=O)c3ccccc3)[C@H](c3ccc(N4CCCCC4)cc3)C[C@@H]21`?
AMA1-RON2 inh: 8.0%

What do the screens show for `COC(=O)C[C@@](O)(CCC(C)(C)O)C(=O)O[C@@H]1C(OC)=C[C@]23CCCN2CCc2cc4c(cc2[C@@H]13)OCO4`?
FBPA Giardia inh: -2.5%

How did O=C1N=c2ccccc2=C1c1sc(NS(=O)(=O)Cc2ccccc2)nc1O do in these assays?
AMA1-RON2 inh: -13.6%; AmpC inh no detg: 3.55µM*; FBPA Giardia inh: 10.4%; AmpC detergent: -11.7%

Results for C/C(CCc1ccco1)=N\NC(=O)CNc1cccc2ccccc12 ?
AMA1-RON2 inh: 0.0%; AmpC inh no detg: -22.3%; FBPA Giardia inh: 19.9µM*; AmpC detergent: -5.5%

What do the screens show for `CNC(=O)NC(=S)NC(=O)c1ccccc1Cl`?
AMA1-RON2 inh: 15.5%; AmpC inh no detg: -7.0%; FBPA Giardia inh: inconclusive; AmpC detergent: -12.9%

Results for CN(c1ccccc1)c1ccc(/C=N/N2CCOCC2)cc1 ?
AMA1-RON2 inh: 11.2µM*; AmpC inh no detg: 36.3%; FBPA Giardia inh: 2.9%; AmpC detergent: -5.5%

What do the screens show for `CCOc1ccccc1N1CSC2=C(C#N)C(c3c(OC)ccc4ccccc34)CC(=O)N2C1` (centres undefined)?
AMA1-RON2 inh: 15.3%; AmpC inh no detg: -46.0%; FBPA Giardia inh: 6.29µM*; AmpC detergent: -5.4%

How did O=C(N/N=C/c1cccs1)c1cccc(S(=O)(=O)Nc2ccc(Cl)cc2)c1 do in these assays?
AMA1-RON2 inh: 0.8%; AmpC inh no detg: 14.1µM*; FBPA Giardia inh: 6.3%; AmpC detergent: -12.2%

How did Cc1ccc(NC(=O)c2cc(C)n(-c3ccccc3)c2C)cc1 do in these assays?
AMA1-RON2 inh: -5.1%[11.6 µM]; AmpC inh no detg: -28.0%; FBPA Giardia inh: inconclusive; AmpC detergent: 5.0%

How did COC(=O)CCC(=O)OC1(C)C(=O)C2=CN(CC(C)C)C(c3ccc(OC)cc3)=CC2=C(Br)C1=O (centres undefined) do in these assays?
AmpC inh no detg: 163.1%; FBPA Giardia inh: 0.998µM*; AmpC detergent: -7.7%

Results for COc1ccc(CN2CCCC(C(=O)N3CCCCC3)C2)c(OC)c1 (centres undefined) ?
AMA1-RON2 inh: -10.0%; AmpC inh no detg: 1.0%; FBPA Giardia inh: inconclusive; AmpC detergent: -2.7%

Results for O=C(CSc1ncc2c(n1)-c1cc(Cl)ccc1N(Cc1ccccc1)S2(=O)=O)NCc1ccccc1 ?
AmpC detergent: 1.3%

What do the screens show for `CCC(c1nnnn1-c1ccc2c(c1)OCCO2)N1CCN(C(=O)C2CCCO2)CC1` (centres undefined)?
AMA1-RON2 inh: 1.3%

How did O=c1[nH]c2ccc(Br)cc2c(-c2ccccc2)c1CN1CCOCC1 do in these assays?
AMA1-RON2 inh: -10.4%; AmpC inh no detg: 52.8%; FBPA Giardia inh: -17.0%; AmpC detergent: inconclusive

How did COc1ccc2cc(CCNC(=O)c3ccc4c(c3)OCO4)c(=O)[nH]c2c1 do in these assays?
AMA1-RON2 inh: -1.6%; AmpC inh no detg: 2.82µM*; FBPA Giardia inh: 13.3%; AmpC detergent: inconclusive

What do the screens show for `COc1ccc(-c2nc3c(C)cc(Br)cn3c2Cc2ccsc2)cc1OC`?
AMA1-RON2 inh: -28.4%

How did CCOC(=O)CC(=O)CSc1nc2sc(C)cc2c(=O)n1Cc1ccco1 do in these assays?
AMA1-RON2 inh: 19.1%; AmpC inh no detg: -38.8%; FBPA Giardia inh: 0.2%; AmpC detergent: -1.4%

Results for Cc1ccc([C@H]2N[C@]3(CCCN(Cc4ccc(F)cc4)C3=O)[C@H]3C(=O)N(Cc4ccccc4)C(=O)[C@@H]23)cc1 ?
AMA1-RON2 inh: -10.3%

What do the screens show for `CCOC(=O)CN1CC23C=CC(O2)C(C(=O)Nc2ccc(OCC)cc2)C3C1=O` (centres undefined)?
AMA1-RON2 inh: -2.5%; AmpC inh no detg: 7.94µM*; FBPA Giardia inh: 1.0%; AmpC detergent: inconclusive

Results for Cc1ccc(CN2CCN(/N=C/c3ccc(C)s3)CC2)cc1 ?
AMA1-RON2 inh: 25.1µM*; AmpC inh no detg: -28.9%; FBPA Giardia inh: 2.9%; AmpC detergent: inconclusive

What do the screens show for `O=C(COC(=O)C1CC2C=CC1C2)Nc1ccc([N+](=O)[O-])cc1` (centres undefined)?
AMA1-RON2 inh: -1.0%; AmpC inh no detg: -23.3%

Results for c1ccc(CNCCC(Cc2ccccc2)c2ccco2)cc1 (centres undefined) ?
AMA1-RON2 inh: -8.2%; AmpC inh no detg: 0.2%; FBPA Giardia inh: 7.3%; AmpC detergent: 2.8%

Results for Cc1ccc(CNC(=S)Nc2ccc(NS(=O)(=O)c3ccc(C)cc3)cc2)cc1 ?
AMA1-RON2 inh: -9.3%; AmpC inh no detg: 2.24µM*; AmpC detergent: -0.3%

What do the screens show for `Cc1cc(C)n2nc(S(=O)(=O)NC3CCCCC3)nc2n1`?
AMA1-RON2 inh: -3.9%; AmpC inh no detg: 2.51µM*; FBPA Giardia inh: 6.0%; AmpC detergent: -9.5%

How did Cn1c(=O)[nH]c(=O)c2c1nc([N+](=O)[O-])n2Cc1ccccc1 do in these assays?
AMA1-RON2 inh: -7.5%; AmpC inh no detg: -4.4%; FBPA Giardia inh: 14.1µM*; AmpC detergent: 6.8%

How did N=C1C(c2nc3ccccc3s2)=C(O)CN1NC(=O)c1c[nH]c2ccccc12 do in these assays?
AMA1-RON2 inh: -15.9%; AmpC inh no detg: 15.8µM*; FBPA Giardia inh: 0.6%; AmpC detergent: 0.5%

How did COCCn1c(=O)c(-c2ccc(Cl)cc2)nc2cnc(N3CCOCC3)nc21 do in these assays?
FBPA Giardia inh: 4.5%

Results for O=C(O)c1ccc2c(c1)C(=O)N(c1ccc(Cl)cn1)C2=O ?
AMA1-RON2 inh: -1.0%; AmpC inh no detg: 0.631µM*; FBPA Giardia inh: 14.3%; AmpC detergent: inconclusive

What do the screens show for `CN(C)c1ccc(C(c2ccc(N(C)C)cc2)c2ccc([N+](=O)[O-])cc2)cc1`?
AMA1-RON2 inh: 8.91µM*; AmpC inh no detg: -25.4%; FBPA Giardia inh: -9.1%; AmpC detergent: -11.9%

Results for CC(C)CC(=O)C1=C(O)C(=O)N(Cc2ccccc2)C1c1ccccc1 (centres undefined) ?
AMA1-RON2 inh: -0.6%; AmpC inh no detg: -23.1%; FBPA Giardia inh: -12.2%; AmpC detergent: inconclusive

How did COc1ccc(Oc2nc3ccccc3n(C)c2=O)cc1 do in these assays?
AMA1-RON2 inh: -3.7%; AmpC inh no detg: -3.0%; FBPA Giardia inh: -4.6%; AmpC detergent: inconclusive

What do the screens show for `O=C(Cn1cc2c(n1)CCCCC2)NCc1ccccc1`?
AMA1-RON2 inh: 11.7%; AmpC inh no detg: -4.5%; FBPA Giardia inh: -3.9%; AmpC detergent: inconclusive

How did CCC(C)Nc1c([N+](=O)[O-])cc(C)cc1[N+](=O)[O-] (centres undefined) do in these assays?
AMA1-RON2 inh: 15.8µM*; AmpC inh no detg: -22.5%; FBPA Giardia inh: -11.7%; AmpC detergent: -0.7%

What do the screens show for `CCOC(=O)C1[C@H]2C(=O)N(C(C)c3ccc(OC)cc3)C[C@]23C=C[C@H]1O3` (some centres undefined)?
AMA1-RON2 inh: -4.1%; AmpC inh no detg: -1.9%; FBPA Giardia inh: 9.4%; AmpC detergent: inconclusive

How did CCN(CC)CCCn1c(=S)[nH]c2ccc(Cl)cc2c1=O do in these assays?
AMA1-RON2 inh: 2.9%; AmpC inh no detg: 0.282µM*; FBPA Giardia inh: -0.9%; AmpC detergent: 0.9%
